{"source": "PubChem BioAssay AID1619", "about": "(SRMLSC, 2009)", "note": "About 830 (0.38%) of roughly 220,000 compounds were called active. These entries were drawn from the full list. Results with a measured potency or affinity are listed apart. A number with no mark means an inactive call.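 The calls were made as follows: active = compound inhibiting the enzyme by more than half at any dose during confirmatory dose-response retesting; inconclusive = strong single-dose inhibitors picked by rank but not retested; inactive = the rest.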", "data": [{"target": "Leucine aminopeptidase (Plasmodium falciparum (isolate 3D7)) (UniProt Q8IL11)", "sequence (Q8IL11 whole entry, looked up)": "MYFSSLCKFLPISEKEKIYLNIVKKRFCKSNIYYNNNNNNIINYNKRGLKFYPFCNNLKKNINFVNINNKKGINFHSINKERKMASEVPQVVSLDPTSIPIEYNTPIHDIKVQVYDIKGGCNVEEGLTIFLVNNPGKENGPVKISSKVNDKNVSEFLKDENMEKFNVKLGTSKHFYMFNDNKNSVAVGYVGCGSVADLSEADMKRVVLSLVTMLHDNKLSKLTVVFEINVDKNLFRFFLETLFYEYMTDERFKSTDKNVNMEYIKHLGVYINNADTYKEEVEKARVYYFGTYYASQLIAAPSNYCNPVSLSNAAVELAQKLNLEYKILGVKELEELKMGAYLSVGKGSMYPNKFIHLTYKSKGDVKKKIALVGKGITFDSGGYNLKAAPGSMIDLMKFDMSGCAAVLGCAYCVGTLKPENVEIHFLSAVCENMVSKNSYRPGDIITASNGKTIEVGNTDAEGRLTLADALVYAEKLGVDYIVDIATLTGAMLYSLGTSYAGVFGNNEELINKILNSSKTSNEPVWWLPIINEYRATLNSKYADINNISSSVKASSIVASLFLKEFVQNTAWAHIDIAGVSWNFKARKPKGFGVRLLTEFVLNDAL", "assay": "P. falciparum M17LAP inhibitors, primary screen, biochemical, fluorogenic H-Leu-NHMec substrate, 1536-well (AID 1619);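 also: plate controls were full reaction with DMSO carrier for no effect and no enzyme background for full effect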", "conditions": "recombinant M17LAP, H-Leu-NHMec fluorogenic kinetic assay; at 30 µM; active compounds read high", "units": {"inhibition": "%"}, "values": [{"molecule": "Cc1cc(C=C2C(=O)c3ccccc3C2=O)c(C)n1-c1ccc(C(=O)O)cc1", "inhibition": 18.3}, {"molecule": "Cc1cc(C=C2C(=O)c3ccccc3C2=O)c(C)n1-c1ccccc1", "inhibition": -3.81}, {"molecule": "Cn1c(=O)cc(OCCCC(=O)NCCC2=CCCCC2)c2ccccc21", "inhibition": -10.7}, {"molecule": "C=CCn1cccc(C(=O)Nc2ccc(OC)cc2OC)c1=O", "inhibition": 21.4}, {"molecule": "COC(=O)COc1cccc2c(=O)n(CC(=O)N3CCC(C)CC3)ccc12", "inhibition": -7.98}, {"molecule": "COc1cccc2c(=O)n(CC(=O)N3CCCCC3)ccc12", "inhibition": 33.4}, {"molecule": "COC(=O)COc1cccc2c(=O)n(CC(=O)N3CCCCC3)ccc12", "inhibition": 12.9}, {"molecule": "CCOC(=O)COc1cccc2c(=O)n(CC(=O)N3CCC(C)CC3)ccc12", "inhibition": 3.95}, {"molecule": "COc1ccccc1/C=C(\\NC(=O)c1ccc(OC)c(OC)c1)C(=O)Nc1cccc([N+](=O)[O-])c1", "inhibition": -33.9}, {"molecule": "Cc1ccc(-c2cc(C(=O)NCc3ccco3)no2)cc1", "inhibition": -5.12}, {"molecule": "COc1cc(SC)ccc1C(=O)NCCN1CCOCC1", "inhibition": -0.03}, {"molecule": "O=C(c1cccc(NS(=O)(=O)c2cccc(F)c2)c1)N1CCN(c2ccccc2)CC1", "inhibition": -9.4}, {"molecule": "Cn1c(SCC(=O)Nc2ccc(N3CCOCC3)cc2)nnc1-c1ccccc1", "inhibition": -0.5}, {"molecule": "COc1ccc(/C=N\\N=C2/SC(CC(=O)O)C(=O)N2c2ccc(O)cc2)cc1", "note": "(configuration not stated)", "inhibition": 45.6}, {"molecule": "COc1ccc(/C=N/N=C2\\SC(CC(=O)O)C(=O)N2c2ccccc2)cc1", "note": "(configuration not stated)", "inhibition": 33.9}, {"molecule": "Cc1ccc2cc(C)c3nnc(SCC(=O)N4CCCc5ccccc54)n3c2c1C", "inhibition": 1.13}, {"molecule": "Cc1cc(C(=O)CN2C(=O)NC3(CCCc4ccccc43)C2=O)c(C)n1Cc1ccccc1", "note": "(configuration not stated)", "inhibition": 7.63}, {"molecule": "CCOc1ccccc1NC(=O)NC1(C(=O)N2CCN3CCCC3C2)CCCCC1", "note": "(configuration not stated)", "inhibition": 20.5}, {"molecule": "CCn1c(SCC(=O)OC)nnc1-c1ccc(C)cc1", "inhibition": 3.28}, {"molecule": "CCn1c(SCC(=O)O)nnc1-c1ccccc1", "inhibition": -5.68}, {"molecule": "Cc1cc(SCC(=O)c2ccc(O)c(O)c2)nc2ccccc12", "inhibition": 36.2}, {"molecule": "Cc1cc(SCC(=O)c2ccc(O)c(O)c2)n2nc(C)c(-c3ccccc3)c2n1", "inhibition": 16.1}, {"molecule": "Cn1cnnc1SCC(=O)c1ccc(O)c(O)c1", "inhibition": 38.8}, {"molecule": "CCn1c(SCC(=O)c2ccccc2)nnc1-c1cccnc1", "inhibition": 14.5}, {"molecule": "O=C(CSc1nc2ccccc2n1CCc1ccccc1)c1ccc(O)c(O)c1", "inhibition": -0.72}, {"molecule": "CCn1c(SCC(=O)c2ccc(C)cc2)nnc1-c1ccncc1", "inhibition": 3.05}, {"molecule": "Cc1ccc2cc(CN(CC3CCCO3)S(=O)(=O)c3cccc4nsnc34)c(=O)[nH]c2c1", "note": "(configuration not stated)", "inhibition": -1.29}, {"molecule": "O=C(COC(=O)c1ccc[nH]c1=O)NCC1CCCO1", "note": "(configuration not stated)", "inhibition": -1.42}, {"molecule": "Cc1ccc(S(=O)(=O)N2CCN(CC(=O)NC3CCCc4ccccc43)CC2)c(C)c1", "note": "(configuration not stated)", "inhibition": 5.05}, {"molecule": "CC(NC(=O)C(C)N1C(=O)C2C3CC(C(Br)C3Br)C2C1=O)c1ccccc1", "note": "(configuration not stated)", "inhibition": 10.6}, {"molecule": "C=CCOC(=O)C1=C(C)Nc2ncnn2C1c1cc(Br)ccc1F", "note": "(configuration not stated)", "inhibition": -2.3}, {"molecule": "Cc1ccc(CSc2nnc(SCC(=O)N/N=C/C=C/c3ccccc3[N+](=O)[O-])s2)cc1", "inhibition": 5.78}, {"molecule": "S=c1[nH]nc(-c2ccccn2)n1/N=C/c1ccco1", "inhibition": 0.92}, {"molecule": "CCOc1ccc(C(=O)CN2CCN(S(=O)(=O)c3ccc(F)cc3)CC2)cc1", "inhibition": 26.6}, {"molecule": "CCOc1ccc(C(=O)CN2CCN(S(=O)(=O)c3ccc(Br)cc3)CC2)cc1", "inhibition": 41.1}, {"molecule": "CC(C)[C@H](NS(=O)(=O)c1ccc2c(c1)OCCO2)C(=O)OCC(=O)Nc1ccccc1Cl", "inhibition": 9.34}, {"molecule": "Cc1ccc(C)c(NC(=O)c2ccccc2NS(=O)(=O)c2cc([N+](=O)[O-])ccc2C)c1", "inhibition": 31.8}, {"molecule": "CC(=O)Nc1ccc(NS(=O)(=O)c2cc([N+](=O)[O-])ccc2C)cc1", "inhibition": 1.99}, {"molecule": "CCN(CC)CCN(C(=O)c1ccc2c(c1)CCCC2)c1nc2ccc(F)cc2s1", "inhibition": -4.78}, {"molecule": "c1ccc(CCNc2nc(-c3ccncc3)nc3ccccc23)cc1", "inhibition": 11.8}, {"molecule": "CCc1ccc(-c2csc(NC(=O)C3CCCO3)c2C(=O)OC(C)C)cc1", "note": "(configuration not stated)", "inhibition": 57.8}, {"molecule": "COC(=O)c1c(-c2cccc(C)c2)csc1NC(=O)C1CCCO1", "note": "(configuration not stated)", "inhibition": -0.44}, {"molecule": "Cc1ccsc1C(=O)NNC(=O)C1CC=CCC1C(=O)O", "note": "(configuration not stated)", "inhibition": 28}, {"molecule": "CCOC(=O)c1c(-c2ccccc2)csc1NC(=O)C1CCCO1", "note": "(configuration not stated)", "inhibition": 17.1}, {"molecule": "COC(=O)c1sccc1NC(=O)C1CC=CCC1C(=O)O", "note": "(configuration not stated)", "inhibition": 36.4}, {"molecule": "CC(C)OC(=O)c1c(-c2ccc(C(C)C)cc2)csc1NC(=O)C1CCCO1", "note": "(configuration not stated)", "inhibition": 16.2}, {"molecule": "CCOC(=O)c1c(-c2ccc(OC)c(OC)c2)csc1NC(=O)C1CCCO1", "note": "(configuration not stated)", "inhibition": -3.98}, {"molecule": "COC(=O)c1c(-c2ccccc2)csc1NC(=O)c1ccco1", "inhibition": 4.09}, {"molecule": "COc1ccc(NC(=O)C2=C(C)NC(=O)NC2c2cccs2)c(OC)c1", "note": "(configuration not stated)", "inhibition": 2.25}, {"molecule": "COc1ccc(OCC(=O)OC2CCCN(C)C2)cc1", "note": "(configuration not stated)", "inhibition": 3.48}, {"molecule": "Cc1c(-c2ccc(Cl)cc2)oc(=O)c2c(N)n(-c3ccccc3)nc12", "inhibition": -7.58}, {"molecule": "CCN(c1ccccc1)S(=O)(=O)c1cc(C(=O)OC(C)C(=O)Nc2ccc3c(c2)OCCO3)ccc1C", "note": "(configuration not stated)", "inhibition": -0.98}, {"molecule": "Cn1c(SCC(=O)NCCN2C(=O)CSC2=O)nnc1-c1ccccc1", "inhibition": -14.5}, {"molecule": "Cc1cc(C)c(-c2c(O)c3cnn(-c4ccccc4)c3[nH]c2=O)c(C)c1", "inhibition": 13.5}, {"molecule": "Cc1ccc(CC(=O)N2CCOCC2)cc1", "inhibition": 0.85}, {"molecule": "Cc1ccc2ccccc2[n+]1CCCS(=O)(=O)[O-]", "inhibition": 7.83}, {"molecule": "CCOC(=O)c1c(-c2cccc([N+](=O)[O-])c2)csc1NC(=O)C1CC1", "inhibition": -5.68}, {"molecule": "CCOC(=O)c1c(-c2ccc(F)cc2)csc1NC(=O)C1CC=CCC1C(=O)O", "note": "(configuration not stated)", "inhibition": 3.77}, {"molecule": "COC(=O)c1c(-c2ccc(C)cc2)csc1NC(=S)NC(=O)c1ccc(F)cc1", "inhibition": -17.5}, {"molecule": "CCOC(=O)c1c(-c2ccc(C)cc2)csc1NC(=O)C1CCCO1", "note": "(configuration not stated)", "inhibition": -4.23}, {"molecule": "CCOC(=O)c1c(-c2cccc([N+](=O)[O-])c2)csc1NC(=O)C1CCCCC1", "inhibition": -7.16}, {"molecule": "COC(=O)c1c(-c2ccccc2)csc1NC(=O)C1CC=CCC1C(=O)O", "note": "(configuration not stated)", "inhibition": 6.75}, {"molecule": "Cc1nn(-c2ccccc2)c(N)c1C(O)(CSc1nccn1C)C(F)(F)F", "note": "(configuration not stated)", "inhibition": -3.48}, {"molecule": "CCC(CC)c1nnc(NC(=O)C2=NNC(=O)CC2)s1", "inhibition": -4.73}, {"molecule": "COc1ccc(-c2cc(=O)n(-c3ccc([N+](=O)[O-])cc3)[nH]2)cc1", "inhibition": 2.52}, {"molecule": "Nn1cnc2sc3c(c2c1=O)CCC3", "inhibition": 0.94}, {"molecule": "CCC(=O)Nc1ccc2c(c1)C(=O)c1ccccc1C2=O", "inhibition": -6.31}, {"molecule": "COC(=O)N1[C@H](C)C=C[C@]1(Cc1ccccc1)C(=O)O", "inhibition": 2.77}, {"molecule": "CCOC(=O)c1ccc(Cl)c(NC(=O)c2ccc(-c3ccccc3)cc2)c1", "inhibition": -7.72}, {"molecule": "COc1ccc(N2C(=O)/C(=C/c3ccc([N+](=O)[O-])cc3)C=C2c2ccccc2)cc1", "inhibition": -15.3}, {"molecule": "COc1ccccc1Nc1nc(-c2c(C)nc3ncccn23)cs1", "inhibition": 11.3}, {"molecule": "COc1ccc(C2C(C#N)=C(N)OC3=C2C(=O)CC(C)(C)C3)cc1", "note": "(configuration not stated)", "inhibition": 7}, {"molecule": "CN=c1scc(C)n1/N=C/c1ccc(O)c(O)c1O", "inhibition": 59}, {"molecule": "CCN=c1scc(C)n1/N=C/c1ccsc1", "inhibition": 12.2}, {"molecule": "CCCCN(CC)CCCNC(=O)c1cc2c(=O)n(C)c3ccccc3c2n1C", "inhibition": -2.09}, {"molecule": "COc1ccc(C(=O)CCC(=O)O)cc1", "inhibition": 2.45}, {"molecule": "C/C(=C1/SC(=S)N(CCC(=O)O)C1=O)c1ccc(O)cc1", "inhibition": 52.2}, {"molecule": "COc1ccc(/C=C2/SC(=S)N(CCC(=O)O)C2=O)cc1", "inhibition": 38.8}, {"molecule": "O=C(O)CCN1C(=O)/C(=C\\c2ccncc2)SC1=S", "inhibition": 12.4}, {"molecule": "C=CCNC(=O)CCCc1ccccc1", "inhibition": 11.4}, {"molecule": "CC1CCCCN1C(=O)Cn1cnc2c1c(=O)n(C)c(=O)n2C", "note": "(configuration not stated)", "inhibition": 0.19}, {"molecule": "Cc1cc(-c2ccccc2)nc(Oc2cccc(C(F)(F)F)c2)c1S(C)(=O)=O", "inhibition": -2.06}, {"molecule": "COc1cccc(-n2nc3c(=S)[nH]nc(C)c3c2C)c1", "inhibition": -3.52}, {"molecule": "O=C(O)COCC(=O)Nc1cc(C(F)(F)F)cc(C(F)(F)F)c1", "inhibition": -0.47}, {"molecule": "COc1ccccc1NS(=O)(=O)c1ccc(NC(=O)c2ccncc2)cc1", "inhibition": -5.68}, {"molecule": "COc1ccc(-c2cc(=O)c3c(O)c(OC)c(O)cc3o2)cc1", "inhibition": -3.88}, {"molecule": "Cc1ccccc1-c1cc(=O)c2c(O)cccc2o1", "inhibition": -7.05}, {"molecule": "COc1ccc(C2=NOC(C(=O)Nc3cc(C)on3)C2)cc1", "note": "(configuration not stated)", "inhibition": -16.7}, {"molecule": "COc1ccccc1NC(=O)CSC1CC(=O)N(c2ccc3c(c2)OCO3)C1=O", "note": "(configuration not stated)", "inhibition": 2.14}, {"molecule": "COC(=O)c1ccc(N2C(=O)CC(SCC(=O)Nc3ccc(OC)cc3)C2=O)cc1", "note": "(configuration not stated)", "inhibition": -6.08}, {"molecule": "COC(=O)[C@@]1(Cc2ccccc2)[C@H]2c3cc(C(=O)N4CCCC4)n(CCSCCO)c3C[C@H]2CN1C(=O)c1ccccc1", "inhibition": 2.66}, {"molecule": "CN(CCC#N)S(=O)(=O)c1ccc2[nH]cc(C(=O)NCCc3ccccc3)c(=O)c2c1", "inhibition": -16}]}]}
